# Measured values as given in PubChem BioAssay AID1224903 (Bradner/Qi Labs at DFCI, 2016).
# In all, about 66,000 compounds went through this assay and about 720 (1.1%) were called active. Rule as the data show it: active = normalised signal below about 0.5; inactive = the rest, inconclusive results apart. The sample as a whole holds a higher share of actives than the screen did.
# Molecular target: Chromobox protein homolog 7 (Homo sapiens) (UniProt O95931)
# Test: CBX7 chromodomain binding inhibitors, primary screen, biochemical, AlphaScreen (AID 1224903)
# Settings: AlphaScreen His6-CBX7 / biotin-H3K27me3 peptide binding, stronger effect = lower value; z-score: measured here: z-score of CBX7 signal
# Sequence of Chromobox protein homolog 7 (Homo sapiens) (O95931 whole entry, looked up): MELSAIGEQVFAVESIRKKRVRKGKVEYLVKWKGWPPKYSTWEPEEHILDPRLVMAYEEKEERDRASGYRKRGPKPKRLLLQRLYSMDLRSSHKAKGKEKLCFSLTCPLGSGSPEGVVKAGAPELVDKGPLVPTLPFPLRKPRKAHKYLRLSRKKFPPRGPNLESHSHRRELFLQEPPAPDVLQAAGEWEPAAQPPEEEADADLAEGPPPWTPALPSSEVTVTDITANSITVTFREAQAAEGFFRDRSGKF
Structure (SMILES),normalised signal (fraction of DMSO),z-score
CCCCOc1ccc(C(=O)N(Cc2ccc(OC)cc2)C2CCS(=O)(=O)C2)cc1 (stereo unspecified),0.91 (inactive),-0.0894
Cc1nc2sccn2c1-c1csc(Nc2ccc(S(N)(=O)=O)cc2)n1,1.07 (inactive),0.0851
O=C(NCc1ccccc1)C1C2C=CC3(CN(Cc4ccccc4Cl)C(=O)C13)O2 (stereo unspecified),0.955 (inactive),-2.13
Cc1ccc(C)c(CN2C(=O)CSc3ccc(C(=O)NCCCN4CCCCCC4)cc32)c1,0.98 (inactive),-0.433
CN(CC(=O)NCCc1ccccc1)S(=O)(=O)c1cnc[nH]1,1.26 (inactive),2.17
O=S1(=O)N=C(N2CCCCC2)c2ccccc21,1.07 (inactive),2
COCCN(CCOC)S(=O)(=O)c1ccc(C(=O)Nc2nnc(-c3cccs3)o2)cc1,0.698 (inactive),-6.83
Cc1sc2ncn(CC(=O)NCC(=O)NCCCN3CCOCC3)c(=O)c2c1C,1.08 (inactive),0.741
CCN(CCNC(=O)Cn1nc(-c2ccc(Cl)cc2)ccc1=O)c1ccccc1,0.859 (inactive),-7.3
O=C(Nc1ccccc1Cl)C1CCN(C(=O)c2cnn(-c3ccccc3)c2-n2cccc2)CC1,1.04 (inactive),1.69
CCCCNC(=O)CN1C(=O)COc2ccccc21,0.475 (active),-4.69
COc1ccc(OC)c(NC(=O)CCc2c(C)nc3c(c(C)nn3-c3ccc(C)cc3)c2C)c1,0.992 (inactive),-0.0612
Cc1ccc(-c2nc(C#N)c(NCCCn3ccnc3)o2)cc1,0.442 (active),-0.658
Cc1cccc(C)c1NC(=O)C1(N(CCc2c[nH]c3ccccc23)C(=O)c2ccccc2F)CCCCC1,0.792 (inactive),-3.78
CCCCc1ccc(NC(=O)CSc2nccn2-c2cccc(C)c2C)cc1,0.742 (inactive),-0.258
O=C(c1ccc(Cl)nc1)N1CCNc2ccccc2C1,0.975 (inactive),-0.305
CCOC(=O)c1cnc2c(C)cc(C)cc2c1Nc1cccc(OC)c1,1.03 (inactive),0.43
CCOc1ccc(CNC(=O)C(C)N2C(=O)COc3ccc(C)cc32)cc1 (stereo unspecified),0.421 (active),-10.5
Cc1nc2sc(C(c3cccs3)N3CCc4ccccc4C3)c(O)n2n1 (stereo unspecified),0.953 (inactive),-2.28
CCCCN(CC)CCCNC(=O)C1CCN(C(=O)c2cc3sccc3n2C)CC1,0.959 (inactive),-0.744
CCC(C)NC(=O)c1ccc2nc(N3CCOCC3)sc2c1 (stereo unspecified),1.08 (inactive),3.28
O=C(NCc1ccccc1)C1CCN(c2nc3ccccc3o2)CC1,1.02 (inactive),0.778

Structure (SMILES),normalised signal (fraction of DMSO),z-score
O=C(Nc1ccccc1Cl)N1CCCCC1c1cccnc1 (stereo unspecified),0.995 (inactive),-0.051
O=C(Cn1nc(-c2ccccc2)c2cc(Cl)ccc21)NCc1ccccc1,1.08 (inactive),2.18
O=C(c1ccc(NC2=NC3CS(=O)(=O)CC3S2)cc1)N1CCN(C2CCCCC2)CC1 (stereo unspecified),1.05 (inactive),1.03
CN(Cc1ccccc1)S(=O)(=O)c1ccc(C(=O)Nc2nnc(-c3ccccc3Cl)o2)cc1,0.095 (active),-15.2
Cn1c(C(=O)NCCCSC2CCCCC2)cc2sc(Cl)cc21,1.03 (inactive),0.498
O=C(Nc1ccccc1C(=O)Nc1ccccc1)c1cccc(S(=O)(=O)N2CCCCC2)c1,0.764 (inactive),-2.54
CC(C)n1cnc2cc(NCc3ccccc3Cl)ccc21,0.463 (active),-15.4
CCc1c(-c2ccccc2)nc2ccccc2c1C(=O)NCC1COc2ccccc2O1 (stereo unspecified),0.762 (inactive),-0.941
CCc1cc(C)cc(OCC(O)Cn2cnc3ccccc32)c1 (stereo unspecified),0.88 (inactive),-3.02
COC(CNC(=O)c1csc2c1CCCCC2)OC,0.834 (inactive),-2.13
CN(C)S(=O)(=O)c1ccc(C(=O)Nc2nnc(C3CC3)o2)cc1,0.379 (active),-14
CCc1ccc(-n2cnc3cc(C(=O)NC4CCCC4)ccc32)cc1,0.805 (inactive),-3.38
COc1ccccc1NC(=O)c1c(NCc2ccncc2)sc2c1CCCC2,0.583 (inactive),-5.84
CC1CCCCN1S(=O)(=O)c1ccc(C(=O)Nc2nnc(-c3cccs3)o2)cc1 (stereo unspecified),0.92 (inactive),-1.8
CC(=O)Nc1ccc(S(=O)(=O)NCc2ccc(C(=O)NCCc3ccc(C)cc3)cc2)cc1,1.42 (inactive),1.84
Cc1[nH]c2ccc(OC(F)(F)F)cc2c1CCNS(=O)(=O)c1ccc(C(C)C)cc1,0.913 (inactive),-1.89
Cc1ccc2c(c1)C(c1ccc(F)cc1)N(C(=O)c1ccc(S(=O)(=O)N3CCCC3)cc1)CC(=O)N2 (stereo unspecified),0.859 (inactive),-1.94
COc1cc(Cl)c(C)cc1NC(=O)c1n[nH]c(=O)c2ccccc12,1.01 (inactive),0.38
Cc1ccc(-c2nnc(SCC(=O)Nc3cc(C)on3)o2)cc1,1.19 (inactive),2.87
Nc1nonc1-c1noc(-c2c(F)cccc2F)n1,1.09 (inactive),0.864
CC(=O)N1CCc2cc(S(=O)(=O)N(CCO)Cc3ccccc3)ccc21,1.17 (inactive),1.75
